Screens (PubChem BioAssay)
aSyn rescue: qHTS of alpha-syn Inhibitors; Yeast expressing alpha-synuclein, growth rescue, BacTiter-Glo, 24 h; Potency, µM (titrated, usually from 46.1 µM), actives largely listed as activators; 370,000 compounds, 0.14% hits; AID 652106, 2013; note: nearly all actives have a fitted effect of over 65% in size
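Readout is rescue of growth in alpha-synuclein-expressing yeast, so inhibitors of toxicity appear as activators. Growth after 24 hr at 30 deg C in galactose medium is quantified by luminescence.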
FUS yeast rescue: qHTS for Suppressors of FUS Proteinopathy: Primary screen using FUS-linked yeast assay; S. cerevisiae FUS-expressing, growth rescue, OD600, 24 h; Potency, µM (top dose mostly 76.6 µM), usual class: activators; 390,000 compounds, 0.24% hits; AID 1347120, 2019; note: nearly all actives have a fitted effect of over 55% in size
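FUS-expressing yeast, raffinose-pregrown, induced in 2% galactose minimal medium at OD 0.005; compounds in a dilution series, 24hr at 30C. Growth restoration read as absorbance at 600 nm. CP55940 positive control, DMSO negative.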
Abeta rescue: qHTS for compounds that reverse cellular toxicity of Amyloid beta (A-beta) peptide in yeast: Primary Screen. 410,000 compounds, 0.063% hits. Potency, µM (titrated, usually from 46.1 µM), hits mostly activators. yeast expressing A-beta42, growth rescue, OD600, 48 h; response scale: 0% DMSO, 100% iron-clioquinol control. AID 1347071, 2019; note: nearly all actives have a fitted effect of over 55% in size
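Yeast growth medium received pinned compounds, then yeast cells expressing toxic A-beta were added; plates incubated at 30 C for 48 hr. Growth read as absorbance at 600 nm, normalized to DMSO and equimolar FeCl3 plus clioquinol controls.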
TDP43 rescue: qHTS of TDP-43 Inhibitors | TDP-43 expressing yeast growth rescue, BacTiter-Glo, 24 h | Potency, µM (titrated, usually from 46.1 µM), usual class: activators | 410,000 compounds, 1.8% hits; note: nearly all actives have a fitted effect of over 50% in size
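Galactose-induced TDP-43 yeast, OD600=0.02, compound pinned; 24 hr, 30 deg C; BacTiter-Glo luminescence for growth. Inhibitors of TDP-43 toxicity read as activators.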
Numbers stand for hits; i = inactive; ? = inconclusive; nt = no result shown. Compounds with a hit are over-represented: about 2.1% of the library has one in this group of screens. Calls come from the whole dose curve; as a rule, active = well fitted curve in the direction sought with a large enough effect; inconclusive = small, poorly fitted or top-dose-only effect, or another doubt; inactive = no such curve, though single readings can be large; an effect the other way counts as inactive or inconclusive.

SMILES | aSyn rescue | FUS yeast rescue | Abeta rescue | TDP43 rescue
O=C(Nc1c(Cl)cccc1Cl)c1cc(-c2cccc(O)c2)on1 | nt | i | i | 15.8µM
CCOC(=O)CSc1nc(-c2ccccc2)ns1 | i | i | i | i
Clc1ccc(OCc2nn3c(C4CCCCC4)nnc3s2)cc1 | i | ? | i | 20µM
O=C(Nc1cccnc1)c1cc(-c2cccnc2)nc2ccc(Br)cc12 | i | i | i | i
COc1cc(OC)c(C(=O)C=Cc2ccc(OC)c(OC)c2)c(OC)c1 | i | i | i | i
COc1cc(-c2nc(C(=O)NCC3CCCO3)cc3c2[nH]c2ccccc23)cc(OC)c1OC (configuration not stated) | ? | ? | i | 28µM
Cc1nc(Nc2ccc(Cl)cc2)c2oc3ccccc3c2n1 | i | i | i | i
Cc1cc(C)c(C(N)=O)c(SCC(=O)c2cc(C)n(-c3cc(C)on3)c2C)n1 | i | i | i | 35µM
O=C1CC(c2ccccc2)Sc2ccccc2N1 (configuration not stated) | nt | i | i | 11µM
O=[N+]([O-])c1ccc(/C=N/Nc2nc(-c3ccccc3)c3cc(Br)ccc3n2)o1 | i | i | i | 11µM
COc1ccc(CCNC(=O)C2CCCN(S(=O)(=O)N3CCCCCC3)C2)cc1OC (configuration not stated) | i | i | i | i
CCOc1ccc2nc(SCC(=O)NC(=O)NCc3ccco3)sc2c1 | i | i | i | i
COc1ccc(NS(=O)(=O)c2cnc[nH]2)cc1 | i | i | i | i
Nn1c(C2CCC2)nc2cc(Cl)ccc2c1=O | i | i | i | ?
O=C(Cn1ncc(Cl)c(Cl)c1=O)c1ccc2c(c1)OCCO2 | ? | nt | i | 22µM
CCn1nc(C(=O)Nc2cccc3ccccc23)c(Cl)c1Cl | i | i | i | 16µM
CO[C@H]1/C=C/O[C@@]2(C)Oc3c(C)c(O)c4c(O)c(c(C=NN5CCN(C)CC5)c(O)c4c3C2=O)NC(=O)/C(C)=C\C=C\[C@H](C)[C@H](O)[C@@H](C)[C@@H](O)[C@@H](C)[C@H](OC(C)=O)[C@@H]1C | i | ? | i | ?
CCCCCCCc1n[nH]c(=S)n1Cc1ccccc1 | i | i | ? | 16µM
O=C(CSc1c2c(nc3ccc(Cl)cc13)CCCC2)N1CCN(c2cccc(Cl)c2)CC1 | nt | ? | i | 16µM
CCc1ccccc1-n1c(C)nc2cc(C(=O)NCCc3ccc(Cl)cc3)ccc21 | nt | ? | i | 32µM
CCOc1ccccc1Nc1nc(-c2cccnc2)cs1 | i | i | i | 11µM
COc1ccc(/C=N/NC(=O)c2nonc2N)cc1OC | i | i | i | i
O=C(/C=C/c1ccc(Br)cc1)c1ccc(NC(=O)c2ccco2)cc1 | i | i | i | i
O=C(OCC(=O)N1CCc2ccccc21)c1c2c(nc3ccccc13)CCCCC2 | i | nt | i | 22.4µM
COc1ccc(NC(=O)N(C)C[C@H]2Oc3c(NC(=O)Nc4ccc(C(F)(F)F)cc4)cccc3C(=O)N([C@H](C)CO)C[C@@H]2C)cc1 | i | 25µM | i | i
SMILES | aSyn rescue | FUS yeast rescue | Abeta rescue | TDP43 rescue
O=C(N/N=C/C=C/c1ccccc1)c1ccncc1 | i | i | i | i
C/C=C/C1=CC(=O)C[C@H](c2ccc(OC)c(OC)c2)C1 | i | i | i | i
O=S(=O)(c1ccccc1)c1nc(NCc2ccccc2)sc1Cl | i | nt | i | 20µM
Clc1cccc(Cc2c(-c3cccc(Br)c3)nc3ccc(Br)cn23)c1 | i | i | i | 20µM
Cc1ccc2c(c1)c(C)c(C)n2CC(O)Cn1nnc2ccccc21 (configuration not stated) | ? | ? | 10µM | ?
Clc1ccc(CSc2nnc(-c3c[nH]c4ccccc34)o2)cc1 | i | i | i | i
CCOc1ccc(C(=O)N2CCc3ccccc32)cc1 | i | i | i | i
CC(=O)Nc1ccc(S(=O)(=O)NC2(C(F)(F)F)C(=O)Nc3c2c(=O)[nH]c(=O)n3-c2ccc(C)c(C)c2)cc1 (configuration not stated) | nt | i | i | i
Cc1cc(C)n2nc(SCc3c(F)cccc3Cl)nc2n1 | i | i | i | ?
Clc1ccc(Sc2ccccn2)cc1 | i | i | i | i
O=C(COC(=O)c1ccc2ncsc2c1)Nc1cc(Cl)ccc1F | i | i | i | 14µM
C=CCC1(CC=C)CCCN1C(=O)c1cc(COc2cccc(C(F)(F)F)c2)on1 | i | nt | i | i
Brc1ccc(CSc2nnc(Cc3c[nH]c4ccccc34)o2)cc1 | i | nt | i | 8.9µM
Nc1cc2c(cc1Cl)-c1ccccc1C2 | i | nt | i | 13µM
CCOC(=O)c1cc(NC(=O)c2ccoc2C)cc(C(=O)OCC)c1 | i | i | i | i
O=C(NNc1nc2cc3c(cc2s1)OCO3)c1cccc(F)c1 | i | i | i | 5.6µM
CCOc1cc(C)c(S(=O)(=O)N2CCCCC2)cc1C | 15.8µM | i | ? | ?
COc1cc(C(=O)NC(=S)Nc2ccccc2N2CCOCC2)cc(OC)c1OC | i | i | i | i
COc1ccc(-c2nc3ccccc3n2Cc2ccc(Cl)cc2)cc1 | nt | i | i | 22µM
CCCNC(=O)c1cc2c(c(-c3cccc(-c4ccccc4F)c3)n1)[C@H](CCO)N(C(=O)CC1CC1)C2 | i | ? | i | ?
Cc1ccc(OCC(=O)NCCNC(=O)COc2ccc(C)cc2)cc1 | i | i | i | i
CCn1c(CCCCc2n[nH]c(=S)n2CC)n[nH]c1=S | i | i | i | i
O=C(COC(=O)c1ccc2c(c1[N+](=O)[O-])C(=O)c1ccccc1C2=O)NC1CC1 | i | i | i | 3.5µM
O=C1OCCC1Sc1nc2ccccc2c(=O)n1Cc1ccccc1 (configuration not stated) | i | i | i | i
O=C(OCc1cc(=O)n2ccsc2n1)c1ccc(OC(F)F)cc1 | i | i | i | 7.1µM
NCCSC1CC(=O)N(Cc2ccc(F)cc2)C1=O (configuration not stated) | i | i | i | i
NC(=O)/C(=N\OC(=O)c1ccco1)c1nc(-c2ccc(Br)cc2)cs1 | i | nt | i | 16µM
CC(=O)c1ccc2c(c1)Cc1cc(C(C)=O)ccc1-2 | i | nt | i | i
CCOc1cc(CNc2ccc3c(c2)OCCO3)cc(Br)c1OCC(N)=O | i | i | i | i
